{
  "source": "PubChem BioAssay (EPA / NIEHS)",
  "note": "Activity calls are given as the source filed them. Rule for the calls: active = hit-call score of the fitted dose curve at least 0.9, where 1 is the maximum; inactive = score below 0.9.",
  "data": [
    {"assay": "ATG_NF_kB_CIS: Attagene CIS-FACTORIAL HepG2 Assay for human Nuclear Factor Kappa B (NF-kB) (AID 2282991)", "details": "HepG2 Attagene cis-factorial NF-kB reporter mRNA; actives raise or lower the signal", "procedure": "ATG_CIS is a cell-based, multiplexed-readout assay that uses HepG2, a human liver cell line, with measurements taken at 24 hours after chemical dosing in a 24-well plate.ATG_NF_kB_CIS is one of 52 assay component(s) measured or calculated from the ATG_CIS assay. It is designed to make measurements of mRNA induction, a form of inducible reporter, as detected with fluorescence intensity signals by Reverse transcription polymerase chain reaction (RT-PCR) and Capillary electrophoresis technology.Data from the assay component ATG_NF_kB_CIS was analyzed into 1 assay endpoint. This assay endpoint, ATG_NF_kB_CIS, was analyzed with bidirectional fitting relative to DMSO as the negative control and baseline of activity. Using a type of inducible reporter, measures of mRNA for gain or loss-of-signal activity can be used to understand the reporter gene at the transcription factor-level as they relate to the gene NFKB1. Furthermore, this assay endpoint can be referred to as a primary readout, because this assay has produced multiple assay endpoints where this one serves a reporter gene function. To generalize the intended target to other relatable targets, this assay endpoint is annotated to the dna binding intended target family, where the subfamily is NF-kappa B.\nHuman liver HepG2 cells are transiently transfected with multiple reporter transcription units (MRTUs) in 6-well plates using FuGene 6 reagent (Roche; 3 ml FuGene/1 mg DNA). The MRTU constructs are regulated by a cis-regulating element (promoter). […] A major difference between the CIS and TRANS system is that in CIS activities of endogenous TFs are measured, whereas the TRANS assay evaluates changes in activities of exogenous, chimeric NR-Gal4 proteins. […] At the end of 24 hour incubation, total RNA was isolated using TriZol reagent (Invitrogen). The isolated RNA is then reverse-transcribed using oligo(dT) primer and Mo-MLV reverse transcriptase (Invitrogen) with DNAse I (Ambion) treatment for 30 min. The one-tenth of the produced cDNA was amplified by PCR using Taq DNA polymerase (Invitrogen) and two reporter sequence-specific primers. The PCR products were fluorescently labeled by primer extension with 6-arboxyfluorescein (6-FAM) 5'-labeled reporter sequence-specific primer (2 min at 95 C, 20 s at 68 C and 10 min at 72 C) and these products were digested with 5U of HpaI (New England Biolabs) for 2h at 37 C. The fragments were purified using Qiaquick PCR columns (Qiagen), analyzed on an ABI 3130xL genetic analyzer (Applied Biosystems) with peak positions identified by using a set of X-rhodamine (ROX)-labeled MapMarker1000 molecular weight standards (BioVentures). The raw capillary electrophoresis data was processed using Attagraph software (Attagene).", "values": [
      {"compound": "CCCc1c(OCCCCc2nn[nH]n2)ccc(C(C)=O)c1O", "outcome": "inactive"},
      {"compound": "Nc1ccc(S(=O)(=O)Nc2cnc3ccccc3n2)cc1", "outcome": "inactive"},
      {"compound": "CCCCOC(=O)COc1ccc(Cl)cc1Cl", "outcome": "inactive"},
      {"compound": "CC/C=C\\CC1=C(C)CCC1=O", "outcome": "inactive"},
      {"compound": "CC(C)=CCOC(=O)c1ccccc1", "outcome": "inactive"},
      {"compound": "Cc1cc2nc3c(=O)[nH]c(=O)nc-3n(C[C@H](O)[C@H](O)[C@H](O)CO)c2cc1C", "outcome": "inactive"},
      {"compound": "O=C(O)c1cc(Cl)cc(Cl)c1O", "outcome": "inactive"},
      {"compound": "CN(C)CCC(c1ccc(Cl)cc1)c1ccccn1", "note": "(stereo not given)", "outcome": "inactive"},
      {"compound": "CCCCNC(N)=O", "outcome": "inactive"},
      {"compound": "CCCCCCCCCCCCCCCCCC[N+](C)(C)C", "AC50": "3.31 µM (active)"},
      {"compound": "CCCCCC1CCCC(=O)O1", "note": "(stereo not given)", "outcome": "inactive"},
      {"compound": "OCCN(CCO)c1cccc(Cl)c1", "outcome": "inactive"},
      {"compound": "O=C(Oc1ccccc1)c1ccccc1", "outcome": "inactive"},
      {"compound": "Oc1cccc2ccccc12", "outcome": "inactive"},
      {"compound": "CC1=NN(c2cc(Cl)c(S(=O)(=O)O)cc2Cl)C(=O)C1N=Nc1ccc(S(=O)(=O)O)cc1", "note": "(stereo not given)", "outcome": "inactive"},
      {"compound": "C=C1CC[C@H]2C[C@@H]1C2(C)C", "outcome": "inactive"},
      {"compound": "CN(C)c1ccc(C(c2ccccc2)c2ccc(N(C)C)cc2)cc1", "outcome": "inactive"},
      {"compound": "COC(=O)c1ccccc1", "outcome": "inactive"},
      {"compound": "CCCCCCC(O)CCCCCCCCCCC(=O)OC", "note": "(stereo not given)", "outcome": "inactive"},
      {"compound": "CCCCCCCCCC/C=C/C1CC(=O)OC1=O", "note": "(stereo not given)", "outcome": "inactive"},
      {"compound": "c1ccc2c(c1)Oc1ccccc1S2", "outcome": "inactive"},
      {"compound": "CCCCCCOC(=O)CCCCCCCC(=O)OCCCCCC", "outcome": "inactive"},
      {"compound": "CC=CC(=O)O", "outcome": "inactive"},
      {"compound": "CCCOCCC", "outcome": "inactive"},
      {"compound": "COCCCN", "outcome": "inactive"},
      {"compound": "N#CCN(CC#N)CCN(CC#N)CC#N", "outcome": "inactive"},
      {"compound": "CCc1cc(C(N)=S)ccn1", "outcome": "inactive"},
      {"compound": "Cc1ccccc1S(N)(=O)=O", "outcome": "inactive"},
      {"compound": "CCOc1ccc2c(c1)C(C)CC(C)(C)N2", "note": "(stereo not given)", "outcome": "inactive"},
      {"compound": "Cc1cc(O)cc(C)c1Cl", "outcome": "inactive"},
      {"compound": "NC(=O)c1ccc([N+](=O)[O-])cc1Cl", "outcome": "inactive"},
      {"compound": "CCCCC(CC)COC(=O)CS", "note": "(stereo not given)", "outcome": "inactive"},
      {"compound": "COC(=O)CCSCCC(=O)OC", "outcome": "inactive"},
      {"compound": "CCCN[C@H]1CCc2nc(N)sc2C1", "outcome": "inactive"},
      {"compound": "CNC(=C[N+](=O)[O-])NCCSCc1csc(CN(C)C)n1", "outcome": "inactive"},
      {"compound": "Nc1nnc(-c2ccc([N+](=O)[O-])o2)o1", "outcome": "inactive"},
      {"compound": "O=C(CC(C(=O)OC1CCCCC1)S(=O)(=O)O)OC1CCCCC1", "note": "(stereo not given)", "outcome": "inactive"},
      {"compound": "C=CCOCC(CC)(CO)COCC=C", "outcome": "inactive"},
      {"compound": "CC1=C(CC=O)C(C)(C)CCC1", "outcome": "inactive"},
      {"compound": "CCC(=O)OCc1ccc(OC)cc1", "outcome": "inactive"}
    ]}
  ]
}
